The term inhibition denotes the relative decrease from the control value, in per cent.

Each structure is given as a SMILES string. Screen size: about 200,000 compounds; about 18,000 (9%) were called active. Only a selection was taken, and actives are over-represented in it overall. Values without a mark were called inactive. Rule as the data show it: active = inhibition above about 50%; inactive = the rest.

A short description of the assay: antileishmanial activity against promastigotes – primary screen (AID 1063).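 Also: promastigotes grown with compound for 44 hours at 28 °C.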 The following applies: Leishmania major promastigotes, resazurin fluorescence viability; at 10 µM; active compounds read high.
In the case of `O=[N+]([O-])c1cccc(/C([O-])=C(/C(=S)Nc2ccccc2F)[n+]2ccccc2)c1`, the inhibition is -0.54%.

With `CCCS(=O)(=O)N1CCC(CCOc2ccccc2)(C(=O)OCC)CC1`, the inhibition was -1.49%.

With `O=C(NCc1ccco1)C1CCCN(S(=O)(=O)c2ccccc2)C1` (centres undefined), the inhibition is -0.05%.

As to `CCc1ccccc1NC(=O)c1cccs1`, the inhibition is -2.12%.

Consider `CCN1CCN(CC(=O)Nc2sc3c(c2C#N)CCC3)CC1`, for which the inhibition was -1.23%.

For the compound `Cc1cc(/C=N/NC(=O)c2cccnc2)c(C)n1CC(C)C`, the inhibition is -1.49%.

Regarding `Cc1ccc2[nH]c(=O)c(CC=C(Cl)Cl)c(C)c2c1`, the inhibition was 5.81%.

For `COc1ccc(CCNC(=O)CN(c2ccccc2)S(C)(=O)=O)cc1`, the inhibition was -6.75%.

Turning to `COc1cc(OC)c(C(=O)N2CCCC2)cc1OC`, the inhibition was -1.38%.

Turning to `O=S1(=O)CCN(Cc2ccccc2Cl)CC1`, the inhibition was -4.67%.

In the case of `COCCCNC(=S)NNC(=O)C(O)(c1ccccc1)c1ccccc1`, the inhibition is -3.7%.

Take `CC(C)c1ccc(N2CCN(C(=O)c3ccccc3NC(=O)/C=C(\C(=O)O)c3ccccc3)CC2)cc1`: the inhibition was 100% (active).

Consider `CCCCn1c(=S)[nH]c2cc(S(=O)(=O)N3CCCCC3)ccc21`, for which the inhibition was 96.4% (active).

In the case of `Cn1cnnc1SCC(=O)NNC(=O)COc1ccc(Br)cc1`, the inhibition was -4.37%.

Consider `Cc1cc(N2CCOCC2)nc2ccc(NC(=S)N3CCN(Cc4ccccc4)CC3)cc12`, for which the inhibition is 36.5%.

With `CC(C)NC(=O)/C(C#N)=C\c1ccc(N(C)C)c(Br)c1`, the inhibition was 64.6% (active).

For the compound `Cc1cccn2c(=O)c3cc(C(=O)N4COCC4(C)C)n(C)c3nc12`, the inhibition was 89.9% (active).

With `C/C(=N/OC(=O)c1cccc(C(F)(F)F)c1)c1cnccn1`, the inhibition was -8.57%.

`CCOc1ccccc1Nc1ccc(C(=O)O)cc1[N+](=O)[O-]`: the inhibition was -1.36%.

Regarding `CNc1[nH]ncc1[N+](=O)[O-]`, the inhibition is -7.01%.

Take `C=CCNC(=O)CC12CC3CC(C1)CC(CC(=O)NCC=C)(C3)C2`: the inhibition was -6.25%.

In the case of `COc1ccc(C2Nc3ccccc3C(=O)N2c2ccc(F)cc2)cc1Cn1nnc2ccccc21` (centres undefined), the inhibition was 20.3%.

As to `COc1cc(NC(=S)NCc2ccc(S(N)(=O)=O)cc2)cc(OC)c1`, the inhibition was 11.8%.

As for `O=C(c1cccnc1)N(c1cc2sc(=O)oc2c2ccccc12)S(=O)(=O)c1ccccc1`, the inhibition was 99.2% (active).

On to `COc1ccc(NC(C)=O)cc1NC(=O)CN1CCN(C2c3ccccc3-c3ccccc32)CC1`, for which the inhibition was 84% (active).

Take `CSc1ccc(S(=O)(=O)NCc2ccc(Cl)cc2)cc1`: the inhibition is -1.27%.

`COc1ccc(NS(=O)(=O)c2cc(NC(=O)/C=C/c3cc(OC)c(OC)c(OC)c3)ccc2N2CCCCC2)cc1`: the inhibition was 61.7% (active).

Consider `CC1CC(C)CN(CC(=O)N2c3ccccc3CCc3ccccc32)C1` (centres undefined), for which the inhibition is 18.5%.

For the compound `O=[N+]([O-])c1ccc(N2CCNCC2)cc1NCc1cccnc1`, the inhibition is -1.11%.

For the compound `CCc1ccccc1NC(=O)CN(c1ccc(OC)cc1OC)S(=O)(=O)c1ccccc1[N+](=O)[O-]`, the inhibition is 27.7%.

As to `CCc1cccc(OC2OC(CO)C(O)C(O)C2NC(C)=O)c1` (centres undefined), the inhibition is -8.46%.

As to `CCN1CCN(Cc2nc3c(c(=O)n(C)c(=O)n3C)n2CC(=O)c2ccccc2)CC1`, the inhibition was 1.75%.

For `Cc1ccc(C)c(N(CC(=O)NCc2ccco2)C(=O)CCC(=O)Nc2ccccn2)c1`, the inhibition is 53.3% (active).

As for `CCOc1cc(N2CCOCC2)c(OCC)cc1NC(=O)c1ccc(C)s1`, the inhibition is 6.96%.

Take `O=C(O)c1n[nH]nc1-c1ccccc1`: the inhibition was -4.14%.

For the compound `O=S(=O)(c1ccc(Br)cc1)n1ccc2ccccc21`, the inhibition is 90.7% (active).

For the compound `Cc1ccc(O)c(NC(=S)NC(=O)COc2ccc(Br)cc2)c1`, the inhibition is -2.21%.

In the case of `CC(C)(C)n1nnnc1C(c1ccc(F)cc1)N1CCN(Cc2ccc3c(c2)OCO3)CC1` (centres undefined), the inhibition was 48.1%.

Consider `Clc1ccc(-c2ncc3ccccn23)c(Cl)c1`, for which the inhibition is 4.32%.

With `CC1CC(C)CN(S(=O)(=O)c2ccc(C(=O)NN3CCOCC3)cc2)C1` (centres undefined), the inhibition was 6.29%.

On to `CCNS(=O)(=O)c1ccc(NC(=O)Nc2cccc(OC)c2)cc1`, for which the inhibition is 3.37%.

`CC(=O)c1ccc(-c2nnc(CCC(=O)N(C)Cc3cnc4ccccn34)o2)s1`: the inhibition was -0.67%.

Consider `O=C(CN1CCN(c2ccc(Cl)cc2)CC1)NCc1cccs1`, for which the inhibition is -4.73%.

Turning to `Cc1nc2ccccc2cc1C(=O)N/N=C/c1ccc([N+](=O)[O-])cc1`, the inhibition was -3.55%.

`COc1ccc(N2C(=O)C(Cc3ccccc3)NC2=S)cc1` (centres undefined): the inhibition is -0.72%.

For the compound `CC1CC(C)CN(C(=O)CSc2ccsc2[N+](=O)[O-])C1` (centres undefined), the inhibition was 8.96%.

On to `Cc1ccc(C(=O)NCC(=O)O)s1`, for which the inhibition was -10.9%.

With `CCCc1cc(=O)[nH]c(SCC(=O)N2CCN(S(=O)(=O)c3ccc(C)cc3C)CC2)n1`, the inhibition was 63% (active).

On to `O=C(Nc1ccc(S(=O)(=O)N2CCCC2)cc1Cl)C1=COCCO1`, for which the inhibition is 13.3%.

For the compound `CC(=O)c1cnc(SCC(=O)O)nc1C`, the inhibition was -12.2%.

Consider `CCCCC(NC(=O)c1cccc(Br)c1)C(=O)O` (centres undefined), for which the inhibition was 21.1%.

As to `COc1cc(OC)nc(N/N=C(\c2ccccc2)c2ccncc2)n1`, the inhibition is -5.12%.

On to `COc1ccc(C(=O)/C=C/c2ccc(OC3CSC3)cc2)cc1`, for which the inhibition is 75.7% (active).

For the compound `Cc1cccc(OCCC(=O)Nc2cc(S(=O)(=O)N3CCCCC3)ccc2N2CCOCC2)c1`, the inhibition was 22%.

Turning to `COc1ccc(C(=O)NNC(=O)c2cc(C)[nH]n2)cc1`, the inhibition is -2.25%.

For `COc1ccccc1-n1cnc2cc(NS(=O)(=O)c3ccccc3)ccc21`, the inhibition is 98.3% (active).

As to `CNC(=S)NNC(=O)c1cccn(Cc2ccccc2)c1=O`, the inhibition was -2.81%.

On to `O=C1N(Cc2ccc3c(c2)OCO3)c2ccccc2C1(O)c1c[nH]c2ccccc12` (centres undefined), for which the inhibition is 88.9% (active).

On to `CCCCc1ccc(NC(=S)NCCCN2CCOCC2)cc1`, for which the inhibition was 32.5%.

The values above are taken from PubChem BioAssay AID1063 (University of Pittsburgh Molecular Library Screening Center, 2008).
